Only some compounds are listed: those with a hit (about 8% of all), similar ones and a draw of the others.
SW480 rerep = inducers of DNA re-replication in SW480 colon cancer cells; SW480 DNA re-replication, Hoechst DNA content imaging, 48 h; Potency, µM (top dose mostly 46.1 µM), inactives show at the highest dose re-replication activation, usual class: activators; 340,000 tested, 1.8% active; AID 624297; note: % of control where 0% means no effect; nearly all actives have a fitted effect of over 55% in size
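Readout is total intensity of Hoechst-stained nuclei, excited at 405 nm and collected at 500-530 nm. Compound treatment lasted 48 hr at 37 C in 5% CO2 before staining.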
KB-3-1 cytotox = KB-3-1 parental cell cytotoxicity. 400,000 tested, 1.4% active. KB-3-1 viability, CellTiter-Glo ATP luminescence, 72 h. Potency, µM (series often up to 46.1 µM), most hits filed as cytotoxic. AID 1347075; note: % is set by controls: 0 for no effect and ±100 for the full control effect; nearly all actives have a fitted effect of over 60% in size
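KB-3-1 parental drug-naive adenocarcinoma cells in DMEM/10% FBS, incubated 72 h at 37 C with pin-transferred compounds across a concentration series. Viability by CellTiter-Glo luminescence; concentration-response curves fitted after normalization.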
HT1080NT lethal = kills 2HG-producing HT-1080-NT fibrosarcoma cells | 360,000 tested, 1.6% active | HT-1080-NT fibrosarcoma viability, CellTiter-Glo ATP luminescence, 48 h | Potency, µM (doses to about 46.1 µM), for inactives: top-dose activity, negative = less viability, actives largely listed as cytotoxic;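 note: NT is the 2HG producing partner of a matched IDH1 knockdown line; 0% = DMSO-treated cells and -100% = media-only wells without cells; nearly all actives have a fitted effect of over 55% in size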
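Viability by CellTiter-Glo luminescence after 48 h compound exposure at 37C of HT-1080-NT cells (750/well, RPMI, 5% FBS). % activity scaled between DMSO wells and medium-only wells, then curve-fitted and categorized by curve class.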
KB-V1 MDR tox = kills drug-selected multidrug resistant KB-V1 cells. KB-V1 MDR cells viability, CellTiter-Glo, 72 h. Potency, µM (series often up to 46.1 µM), hits mostly cytotoxic. 400,000 tested, 3.4% active. AID 1347076; note: % is set by controls: 0 for no effect and ±100 for the full control effect; nearly all actives have a fitted effect of over 60% in size
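KB-V1 cells (P-gp-expressing MDR subline of KB-3-1) in phenol-red-free DMEM with 10% FBS were exposed to library compounds over a concentration series for 72 h at 37 degrees C. Viability read by CellTiter-Glo luminescence; concentration-effect curves fitted after normalization.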
MCF10A rerep = induces DNA re-replication in MCF 10a normal breast cells. MCF 10A DNA re-replication, Hoechst nuclear intensity, 48 h. Potency, µM (doses to about 46.1 µM), without a hit: top-dose activity, positive = re-replication, hits mostly activators. 350,000 tested, 2.9% active. AID 624296; note: % of control where 0% means no effect; nearly all actives have a fitted effect of over 50% in size
HT1080 IDH1KD tx = toxicity to HT-1080 IDH1 knockdown cells (counter line). HT-1080 IDH1 knockdown viability, ATP luminescence, 48 h. Potency, µM (titrated, usually from 46.1 µM), without a hit: at the top dose activity, negative = toxicity, usual class: cytotoxic. 360,000 tested, 2% active. AID 686971;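 note: 0% = DMSO wells and -100% = cell-free medium wells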
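CellTiter-Glo luminescence after 48 h compound exposure at 37 degrees C of IDH1-knockdown HT-1080 cells in 5% FBS RPMI. %Activity scaled between DMSO wells and cell-free media wells, with curves fitted and assigned curve classes.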
The depositor's hits bear a star; i = inactive; ? = inconclusive; . = no result shown; [ ] = remark or other dose. Calls come from the whole dose curve; as a rule, active = well fitted curve in the direction sought with a large enough effect; inconclusive = small, poorly fitted or top-dose-only effect, or another doubt; inactive = no such curve, though single readings can be large; an effect the other way counts as inactive or inconclusive. Potency is the fitted concentration of half-maximal effect.

SMILES | SW480 rerep | KB-3-1 cytotox | HT1080NT lethal | KB-V1 MDR tox | MCF10A rerep | HT1080 IDH1KD tx
Cc1cc(C)nc(NC(=O)c2ccc(Br)cc2)n1 | -7% | i | 6% | i | 0% | 8%
CCOCCCNC(=O)c1c[nH]c2ccc(S(=O)(=O)Nc3cccc(Cl)c3C)cc2c1=O | . | i | . | ? | . | .
Cc1ccc(S(=O)(=O)N2CCN(C(=O)c3ccco3)CC2)cc1C | -8% | i | 0% | i | -17% | 2%
CCc1ccc(C(C)NC(=O)/C(C#N)=C\c2cn[nH]c2-c2ccccc2)cc1 (stereo unspecified) | 0% | i | ? | i | ? | ?
CCOC(=O)c1sc2ccccc2c1OC(=O)c1ccccc1OC | 0.58µM* | i | ? | i | ? | ?
Cc1ccc(-c2nn(-c3ccccc3)cc2C=C2C(=O)CC(C)(C)CC2=O)cc1 | -8%[9.22 µM] | ? | -29% | 18µM* | ? | ?
CC1=C(C(=O)Nc2ccc(F)cc2)C(c2ccc(N(C)C)cc2)NC(=O)N1 (stereo unspecified) | . | i | . | i | . | .
COc1ccc(-n2cnnc2SCC(=O)NC2CCCCC2)cc1 | 3% | i | -7% | 23µM* | 1% | -10%
COc1ccccc1C(=O)N1CCCC(c2nc(-c3cc(OC)c(OC)c(OC)c3)no2)C1 (stereo unspecified) | -1% | i | 6% | 4.6µM* | 16% | 18%
CCSc1nsc(NC(=O)Nc2cccc(OC)c2)n1 | 24% | ? | ? | ? | 2% | ?
Cc1ccccc1-c1ccc(/C=C2/SC(N3CCOCC3)=NC2=O)o1 | ? | i | -24% | ? | 16µM* | ?
CCOC(=O)c1c(C(=O)OCC)c(C)n(CCc2ccc(OC)c(OC)c2)c1C | 9.2µM* | i | 8% | i | 4% | 5%
CCCn1nc(NC(=O)c2cccs2)c2cc3ccc(C)cc3nc21 | 15µM* | i | -15% | i | ? | -3%
COCCn1nnnc1C(c1cc2cc(OC)ccc2[nH]c1=O)N1CCC(Cc2ccccc2)CC1 (stereo unspecified) | 19% | ? | 0% | ? | ? | -2%
CC(C)C1Oc2ccccc2N(CC(=O)N(Cc2ccccn2)C2CC2)C1=O (stereo unspecified) | -6% | i | 13% | i | 0% | 17%
CC(C)(C)c1ccc(NC(=O)N2CCCN(c3c(Cl)cncc3Cl)CC2)cc1 | ? | i | ? | i | 7.3µM* | -14%
CCn1c2ccccc2c2cc(NC(=O)CNCc3ccccc3OC)ccc21 | 7.3µM* | ? | 3.7µM* | ? | 7.3µM* | 6.5µM*
CCC(c1nnnn1Cc1ccc(F)cc1)N1CCN(C)CC1 (stereo unspecified) | -6% | i | 6% | i | 1% | 13%
CC(C(=O)Nc1cccc(S(=O)(=O)N2CCOCC2)c1)N1CCN(C/C=C/c2ccccc2)CC1 (stereo unspecified) | 2% | i | -20% | ? | ? | -4%
CCOC(=O)CNC(=O)N1CCCC(C(=O)c2cc(C)c(OC)c(C)c2)C1 (stereo unspecified) | -1% | i | 10% | i | 4% | 2%
O=C(NC(=S)Nc1ccccc1N1CCCCC1)c1ccc(-c2cccc([N+](=O)[O-])c2)o1 | -30% | i | 4% | i | 3% | 12%
CCN(CC)c1ccc(/C=N/N=C(c2ccccc2)c2ccccc2)c(O)c1 | 23µM* | i | -6% | ? | ? | -23%
COc1ccc(S(=O)(=O)N2CCCCCC2)cc1C(=O)N(C)CC(=O)Nc1ccc(Cl)c(Cl)c1 | -24% | i | -29% | i | -13% | -21%
COc1cc(OC)cc(C(=O)NCc2ccc(-n3cccc3)cc2)c1 | ? | ? | -19% | ? | ? | ?
CN(CCc1ccccn1)C(=S)Nc1ccc(Cl)c(Cl)c1 | 1% | i | -22% | ? | 1% | -12%
SMILES | SW480 rerep | KB-3-1 cytotox | HT1080NT lethal | KB-V1 MDR tox | MCF10A rerep | HT1080 IDH1KD tx
CC(C)c1nnc(NC(=O)c2nc(SCc3ccc(F)cc3)ncc2Cl)s1 | . | i | . | i | . | .
CCCC(=O)Nc1cc(-c2nc3ncccc3o2)ccc1Cl | 1% | i | 18% | i | 1% | 8%
CC(C)(C)C(=O)Nc1cc(S(=O)(=O)Nc2ccc(Cl)cc2)ccc1O | 1% | i | -14% | i | -8% | -2%
Cc1cc(C)c2nc(NNC(=O)c3ccc(S(=O)(=O)N4CC(C)CC(C)C4)cc3)sc2c1 (stereo unspecified) | ? | i | ? | i | ? | 12µM*
Cc1cccn2c(=O)c3cc(C(=O)NC(C)c4ccccc4)c(=N)n(CCOCCO)c3nc12 (stereo unspecified) | . | i | . | i | . | .
Cc1cc(NC(=O)CSc2nnc3c(C)cc4c(C)ccc(C)c4n23)no1 | 21µM* | i | 6.3µM* | 3.3µM* | 21µM* | 6.3µM*
CCOC(=O)NNc1ccccc1 | -19% | i | 4.1µM* | i | 14% | 3.7µM*
CC1=CC(=NOC(=O)c2cccc([N+](=O)[O-])c2)C=C(C)C1=O | ? | i | ? | i | ? | ?
CCCn1c(SCC(=O)Nc2ccccc2OC)nnc1-c1ccco1 | 9.2µM* | ? | 16µM* | ? | 6.5µM* | 18µM*
O=S(Cc1ccc(Cl)cc1)CC(O)COCc1ccc(Cl)cc1 (stereo unspecified) | -7% | i | -4% | 16µM* | -10% | -21%
CC1=CC(C)(C)N(S(=O)(=O)c2ccc(F)cc2)c2ccccc21 | 21µM* | i | 11µM* | i | ? | ?
Cc1cccc(C)c1OCC(=O)N(Cc1ccco1)C1CCS(=O)(=O)C1 (stereo unspecified) | -2% | i | 9% | i | 4% | -6%
COC(=O)C1=NN[C@H](C(=O)OC(C)(C)C)[C@H]1c1ccccc1 | 7% | ? | 3% | ? | -26% | 14%
COc1ccccc1-n1c(CCC(=O)O)ccc1-c1ccccc1 | -10% | i | 13% | ? | 0% | 9%
COc1cccc2sc(N(CCCN(C)C)C(=O)c3ccc(S(=O)(=O)N4CCCc5ccccc54)cc3)nc12 | ? | ? | 18µM* | ? | ? | ?
CCC(C)c1ccc(NC(=O)C2CC3CCC2C3)cc1 (stereo unspecified) | ? | i | -24% | i | 7.3µM* | -13%
CCN1C[C@@H]2[C@@H]3C(=O)N(C)C(=O)[C@@H]3[C@](CC)(C1=O)N2C(=O)c1ccc(C(F)(F)F)cc1 | -8% | i | 4% | i | 0% | 11%
COc1cc(C2C3C(=O)N(c4ccccc4)C(=O)C3ON2c2ccccc2)cc(OC)c1OC (stereo unspecified) | -8% | i | 19% | ? | 0% | 14%
COc1ccc(C(=O)Oc2c(CN3CCOCC3)cc(Cl)c3cccnc23)cc1OC | -15% | ? | 21% | ? | 2% | 10%
